Test results as given in PubChem BioAssay (Tox21).
Inconclusive results are not listed. Activity calls are given as the source filed them. Unless noted, calls come from the whole dose curve.

What was measured:
[1] = biological target: Gonadotropin-releasing hormone receptor (Homo sapiens) (UniProt P30968); experiment: Human gonadotropin-releasing hormone receptor (GnRHR) small molecule agonists, calcium flux assay in GnRHR-HEK293 cells (AID 1920063); note: nearly all actives have a fitted effect of over 35% in size
Chain of Gonadotropin-releasing hormone receptor (Homo sapiens) (P30968 whole entry, looked up): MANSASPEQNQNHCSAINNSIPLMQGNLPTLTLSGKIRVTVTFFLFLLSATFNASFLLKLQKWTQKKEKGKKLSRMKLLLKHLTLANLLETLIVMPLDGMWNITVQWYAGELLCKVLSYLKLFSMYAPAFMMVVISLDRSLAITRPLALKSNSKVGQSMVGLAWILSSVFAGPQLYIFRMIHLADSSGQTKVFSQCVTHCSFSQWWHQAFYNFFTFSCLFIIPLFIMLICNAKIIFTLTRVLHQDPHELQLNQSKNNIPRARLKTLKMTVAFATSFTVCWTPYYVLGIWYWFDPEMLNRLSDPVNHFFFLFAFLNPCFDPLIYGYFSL
Procedure, shortened: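 Agonist mode: compounds at 15 concentrations, in triplicate, went onto calcium dye-loaded GnRHR-HEK293 cells. Intracellular calcium was then followed as 480/540 nm fluorescence at 1 s intervals over 3 min.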

[2] = biological target: KiSS-1 receptor (Homo sapiens) (UniProt Q969F8); experiment: Human kisspeptin (KISS1R) small molecule agonists, calcium flux assay in KISS1R-HEK293 cells (AID 1920064; active = well fitted activation curve with a large enough effect in the repeat runs)
Chain of KiSS-1 receptor (Homo sapiens) (Q969F8 whole entry, looked up): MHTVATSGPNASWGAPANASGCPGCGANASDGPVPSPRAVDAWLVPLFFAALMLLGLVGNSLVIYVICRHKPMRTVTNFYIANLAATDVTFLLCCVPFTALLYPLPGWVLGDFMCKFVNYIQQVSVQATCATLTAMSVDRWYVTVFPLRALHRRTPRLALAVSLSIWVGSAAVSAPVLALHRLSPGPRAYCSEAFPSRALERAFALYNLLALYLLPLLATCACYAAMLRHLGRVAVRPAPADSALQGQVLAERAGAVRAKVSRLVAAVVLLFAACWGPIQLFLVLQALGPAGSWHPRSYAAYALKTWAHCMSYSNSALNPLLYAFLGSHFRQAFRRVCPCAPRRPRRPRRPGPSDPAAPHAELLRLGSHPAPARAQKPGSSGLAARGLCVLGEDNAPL
Procedure, shortened: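 Agonist mode: intracellular calcium rise tracked at 1 s intervals over 3 min (480/540 nm) immediately after compound addition to dye-loaded KISS1R-HEK293 stable cells. Each compound tested at 15 concentrations in triplicate.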

[3] = G protein-coupled receptor (GPCR) small molecule agonists, calcium flux assay: HEK293 wild type cell line counter screen (AID 1920065)
Procedure, shortened: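 Calcium flux counter screen: compound added in agonist mode at 15 concentrations in triplicate to dye-loaded parental HEK293 cells. Fluorescence (480/540) read kinetically for 3 min; ATP served as positive control.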

[4] = p53 small molecule agonists, cell-based qHTS assay with human liver microsomes (AID 1963577)
Procedure, shortened: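 p53RE-bla cells, 4,000/well, compound added after 5 h, with human liver microsomes 0.5 mg/mL and NADPH 0.5 mg/mL final; 16 h at 37 C, then LiveBLAzer 2 h RT, fluorescence.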

[5] = p53 small molecule agonists, cell-based qHTS assay with rat liver microsomes (AID 1963578)
Procedure, shortened: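 p53RE-bla cells, 4,000/well, pre-incubated 5 h, then given compounds plus rat liver microsomes (0.5 mg/mL final) and NADPH (0.5 mg/mL final). Incubation 16 h at 37 C; beta-lactamase reporter read by LiveBLAzer fluorescence after 2 h at room temperature.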

[6] = p53 small molecule agonists, cell-based qHTS assay with human liver microsomes: qHTS cell viability counter screen (AID 1963579); note: nearly all actives have a fitted effect of over 45% in size; note: potency is the fitted concentration of half-maximal effect
Procedure, shortened: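 p53RE-bla cells, 4,000/well, dosed 5 hours after plating, with human liver microsomes (0.5 mg/mL final) plus NADPH (0.5 mg/mL final), 16 hours at 37 C. Viability read as CellTiter-Glo luminescence after 30 min at room temperature.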

[7] = p53 small molecule agonists, cell-based qHTS assay: qHTS cell viability counter screen (AID 1963581); note: nearly all actives have a fitted effect of over 45% in size; note: potency is the fitted concentration of half-maximal effect
Procedure, shortened: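 Counter screen read by CellTiter-Glo luminescence (ATP content, 30 min at room temperature), run in the same wells as the beta-lactamase reporter read. HCT-116 p53RE-bla cells saw compounds for 16 h at 37 C.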

[8] = p53 small molecule agonists, cell-based qHTS assay (AID 1963582; active = well fitted activation curve with a large enough effect in the signal ratio in the repeat runs, not every such curve was filed as active; the % refers to the signal ratio; note: potency is the fitted concentration of half-maximal effect)
Procedure, shortened: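 Read-out is beta-lactamase FRET fluorescence after 2 h at room temperature with LiveBLAzer B/G substrate. p53 response element-bla cells were treated 16 h at 37 C with compounds in DMSO, added 5 h after seeding.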

[9] = biological target: 5-hydroxytryptamine receptor 2A (Homo sapiens) (UniProt P28223); experiment: 5-hydroxytryptamine receptor 2A (HTR2A) small molecule antagonists, cell-based qHTS assay (AID 1963586); note: nearly all actives have a fitted effect of over 45% in size; note: potency is the fitted concentration of half-maximal effect
Chain of 5-hydroxytryptamine receptor 2A (Homo sapiens) (P28223 whole entry, looked up): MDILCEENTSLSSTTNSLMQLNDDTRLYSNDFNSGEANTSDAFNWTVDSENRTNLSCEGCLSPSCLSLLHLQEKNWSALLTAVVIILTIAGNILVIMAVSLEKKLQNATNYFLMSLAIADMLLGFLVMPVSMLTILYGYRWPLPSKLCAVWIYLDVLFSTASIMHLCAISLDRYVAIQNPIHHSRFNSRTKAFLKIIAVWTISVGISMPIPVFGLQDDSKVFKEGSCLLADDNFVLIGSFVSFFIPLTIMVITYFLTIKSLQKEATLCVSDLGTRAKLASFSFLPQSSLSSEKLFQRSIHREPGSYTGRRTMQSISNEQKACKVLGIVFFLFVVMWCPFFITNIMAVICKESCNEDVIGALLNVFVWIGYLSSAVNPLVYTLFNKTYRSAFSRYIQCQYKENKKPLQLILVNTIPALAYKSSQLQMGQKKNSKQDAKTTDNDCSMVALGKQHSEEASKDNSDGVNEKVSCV
Procedure, shortened: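 CHO cells stably expressing human HTR2A were plated for 18 h at 37 C, then loaded with calcium dye for 1 h. Compounds were preincubated 5 min at room temperature before DOI (4 nM solution) was added. Kinetic fluorescence was read for 3 min.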

[10] = biological target: 5-hydroxytryptamine receptor 2A (Homo sapiens) (UniProt P28223); experiment: 5-hydroxytryptamine receptor 2A (HTR2A) small molecule agonists, cell-based qHTS assay (AID 1963587); note: nearly all actives have a fitted effect of over 30% in size; note: potency is the fitted concentration of half-maximal effect
Procedure, shortened: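 Kinetic calcium-flux fluorescence (2 min, 1 sec intervals) after compound addition in agonist mode. HTR2A-CHO cells were cultured 18 h, then dye-loaded 1 h at 37 C.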

[11] = biological target: Muscarinic acetylcholine receptor M1 (Homo sapiens) (UniProt P11229); experiment: Cholinergic receptor muscarinic 1 (CHRM1) small molecule antagonists, cell-based qHTS assay (AID 1963588); note: nearly all actives have a fitted effect of over 40% in size
Chain of Muscarinic acetylcholine receptor M1 (Homo sapiens) (P11229 whole entry, looked up): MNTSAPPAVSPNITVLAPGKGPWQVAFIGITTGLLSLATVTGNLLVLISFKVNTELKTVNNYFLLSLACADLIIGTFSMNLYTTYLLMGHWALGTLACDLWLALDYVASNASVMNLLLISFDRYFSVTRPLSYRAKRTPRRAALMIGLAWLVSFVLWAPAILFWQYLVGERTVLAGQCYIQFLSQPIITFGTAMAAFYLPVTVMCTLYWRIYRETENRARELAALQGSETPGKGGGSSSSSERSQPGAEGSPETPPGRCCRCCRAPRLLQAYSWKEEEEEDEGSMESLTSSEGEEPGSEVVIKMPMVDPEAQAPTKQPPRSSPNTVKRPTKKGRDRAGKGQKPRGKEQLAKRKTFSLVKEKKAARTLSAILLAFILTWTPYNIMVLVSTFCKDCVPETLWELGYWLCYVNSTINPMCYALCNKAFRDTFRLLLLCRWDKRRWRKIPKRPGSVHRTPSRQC
Procedure, shortened: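 Compounds were tested at 15 concentrations in three independent runs. Dye-loaded CHRM1-CHO cells were exposed 5 min at room temperature before stimulation by acetylcholine added at 50nM. Intracellular calcium was read kinetically on FDSS for 3 min.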

[12] = biological target: Muscarinic acetylcholine receptor M1 (Homo sapiens) (UniProt P11229); experiment: Cholinergic receptor muscarinic 1 (CHRM1) small molecule agonists, cell-based qHTS assay (AID 1963589); note: nearly all actives have a fitted effect of over 35% in size
Procedure, shortened: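 Agonist-mode calcium-flux screen: compounds at 15 concentrations, three independent runs, were pin-transferred onto dye-loaded human CHRM1-CHO cells. Fluorescence was then recorded kinetically every second over minutes.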

[13] = cAMP Responsive Elements (CRE) small molecule agonists, cell-based qHTS assay (AID 1963590)
Procedure, shortened: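 Agonist mode: compound added to CRE-bla HEK 293T cells (2,000/well, 18 h after plating) for 3 h at 37 C/5% CO2. Reporter activity detected via FRET beta-lactamase substrate, 2 h room-temperature loading.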

[14] = cAMP Responsive Elements (CRE) small molecule antagonists, cell-based qHTS assay (AID 1963591; active = well fitted inhibition curve with a large enough effect in the signal ratio in the repeat runs, not every such curve was filed as active; the % refers to the signal ratio)
Procedure, shortened: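 Antagonist mode: compounds are added alongside the adenylyl cyclase activator NKH477 (0.25 uM final) to CRE-bla HEK293T cells for 3 h. LiveBLAzer FRET substrate, 2 h at room temperature, reports bla expression.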

[15] = biological target: Beta-2 adrenergic receptor (Homo sapiens) (UniProt P07550); experiment: Adrenergic beta2 receptor (ADRB2) small molecule antagonists, cell-based qHTS assay (AID 1963592); note: nearly all actives have a fitted effect of over 50% in size; note: potency is the fitted concentration of half-maximal effect; for activity change, negative = inhibition: series mostly up to about 92 µM
Chain of Beta-2 adrenergic receptor (Homo sapiens) (P07550 whole entry, looked up): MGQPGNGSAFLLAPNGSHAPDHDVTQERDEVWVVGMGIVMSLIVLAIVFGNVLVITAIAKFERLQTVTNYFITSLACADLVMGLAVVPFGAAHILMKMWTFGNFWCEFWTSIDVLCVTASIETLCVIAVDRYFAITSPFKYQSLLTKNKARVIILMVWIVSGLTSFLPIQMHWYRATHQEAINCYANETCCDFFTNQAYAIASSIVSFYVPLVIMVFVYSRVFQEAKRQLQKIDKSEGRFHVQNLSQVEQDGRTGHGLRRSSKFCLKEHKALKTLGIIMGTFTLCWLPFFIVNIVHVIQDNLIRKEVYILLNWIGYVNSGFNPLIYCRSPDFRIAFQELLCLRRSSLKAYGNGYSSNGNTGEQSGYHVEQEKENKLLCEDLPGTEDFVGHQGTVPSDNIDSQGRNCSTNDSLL
Procedure, shortened: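 Assay format: CHO-ADRB2 cells, 18-20hr seeding at 37C/5% CO2, then compound plus 1nM isoproterenol agonist mix for 0.5hr RT. Homogeneous time-resolved fluorescence cAMP detection after 1hr, expressed as 665/615 nm ratio.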

[16] = biological target: D(2) dopamine receptor (Homo sapiens) (UniProt P14416); experiment: Dopamine D2 receptor (DRD2) small molecule agonists, cell-based qHTS assay (AID 1963594); note: nearly all actives have a fitted effect of over 35% in size
Chain of D(2) dopamine receptor (Homo sapiens) (P14416 whole entry, looked up): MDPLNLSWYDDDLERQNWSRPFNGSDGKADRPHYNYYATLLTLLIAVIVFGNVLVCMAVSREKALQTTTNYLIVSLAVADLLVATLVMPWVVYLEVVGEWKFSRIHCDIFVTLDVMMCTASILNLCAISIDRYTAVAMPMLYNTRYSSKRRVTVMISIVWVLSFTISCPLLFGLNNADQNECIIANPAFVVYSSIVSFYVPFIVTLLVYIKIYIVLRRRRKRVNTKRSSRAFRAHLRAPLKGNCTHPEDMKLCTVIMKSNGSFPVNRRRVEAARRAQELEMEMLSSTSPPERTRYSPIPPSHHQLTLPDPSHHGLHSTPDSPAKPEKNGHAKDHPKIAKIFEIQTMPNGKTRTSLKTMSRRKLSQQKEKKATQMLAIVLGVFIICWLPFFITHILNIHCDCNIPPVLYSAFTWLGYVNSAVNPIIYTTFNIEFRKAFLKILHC
Procedure, shortened: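 cAMP accumulation in DRD2-HEK293 cells measured by HTRF after 1 h detection; compounds added 10 min before NKH477 (200nM […]) forskolin-analogue stimulation, 30 min at room temperature, with Ro20-1724 present at 0.1 mM final.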

[17] = biological target: D(2) dopamine receptor (Homo sapiens) (UniProt P14416); experiment: Dopamine D2 receptor (DRD2) small molecule antagonists, cell-based qHTS assay (AID 1963595; active = well fitted inhibition curve with a large enough effect in the signal ratio in the repeat runs, with a control signal flat; the % refers to the signal ratio)
Procedure, shortened: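 HEK293 cells stably expressing DRD2, preincubated with 0.1 mM Ro20-1724 and compounds 10 min, were stimulated with 200 nM NKH477 plus 12 nM quinpirole for 30 min at room temperature; cAMP measured by HTRF (665/620 nm).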

[18] = p53 small molecule agonists, cell-based qHTS assay with rat liver microsomes: qHTS cell viability counter screen (AID 1963580); note: nearly all actives have a fitted effect of over 45% in size; note: potency is the fitted concentration of half-maximal effect
Procedure, shortened: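 Rat liver microsome (0.5 mg/mL final) and NADPH (0.5 mg/mL final) co-incubation with compounds for 16 h at 37 C on HCT-116 p53RE-bla cells; cytotoxicity taken from intracellular ATP luminescence.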

[19] = biological target: Beta-2 adrenergic receptor (Homo sapiens) (UniProt P07550); experiment: Adrenergic beta2 receptor (ADRB2) small molecule agonists, cell-based qHTS assay (AID 1963593);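 note: CHO cells stably overexpressing human ADRB2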
Procedure, shortened: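 CHO cells stably over-expressing ADRB2 were plated overnight at 37C, then dosed with compounds plus a stimulation mix containing 100uM IBMX and 25uM Ro-20-1724 for 0.5hr at room temperature. cAMP was measured by HTRF competition, 1hr.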

[20] = Nuclear factor erythroid 2-related factor 2/antioxidant responsive element (Nrf2/ARE) small molecule agonists: luciferase reporter gene qHTS assay in human keratinocytes (AID 1919969); note: nearly all actives have a fitted effect of over 35% in size
% is set by controls: 0 for no effect and ±100 for the full control effect.

O=C(O)O
inactive: activity change [1] 1.69% [at 5.22 µM, active compounds read high] | activation [2] 0.0823% [at 6.97 µM] | activation [3] -0.66% [at 5.23 µM] | activation [4] -14.9% [at 5.99 µM] | activation [5] -6.42% [at 5.99 µM] | activity change, negative = cytotoxicity [6] -18.2% [at 5.99 µM] | activity change, negative = cytotoxicity [7] 11.6% [at 5.99 µM] | activation [8] -4.58% [at 5.99 µM] | activity, negative = inhibition [9] 11.9% [at 5.62 µM] | activation [10] -3.03% [at 7.02 µM] | activity, negative = inhibition [11] -13.8% [at 5.58 µM] | activation [12] -0.0976% [at 6.97 µM] | activation [13] 2.15% [at 8.39 µM] | activity change, negative = inhibition [14] -6.17% [at 8.39 µM] | activity change, negative = inhibition [15] -4.62% [at 8.39 µM] | activation [16] -1.72% [at 8.39 µM] | activity change, negative = inhibition [17] 0.0808% [at 8.38 µM]

Cc1ccc(Cl)c(N)c1Cl
active: Potency [6] 18.2 µM
inactive: Potency [1] | Potency [2] | Potency [3] | Potency [4] | Potency [5] | Potency [18] | Potency [7] | Potency [8] | Potency [9] | Potency [10] | Potency [11] | Potency [12] | Potency [13] | Potency [14] | Potency [15] | Potency [19] | Potency [17]

C[C@@H]1CC[C@H]2C(C)(C)[C@H]3C[C@@]12CC[C@@]3(C)O
active: Potency [10] 48.9 µM
inactive: Potency [1] | Potency [2] | Potency [3] | Potency [4] | Potency [5] | Potency [6] | Potency [18] | Potency [7] | Potency [8] | Potency [9] | Potency [11] | Potency [12] | Potency [13] | Potency [14] | Potency [15] | Potency [16] | Potency [17]

O=[N+]([O-])c1ccc(NCCO)c(OCCO)c1
inactive: Potency [1] | Potency [2] | Potency [3] | Potency [4] | Potency [5] | Potency [6] | Potency [7] | Potency [8] | Potency [9] | Potency [10] | Potency [11] | Potency [13] | Potency [15] | Potency [16] | Potency [17]

C=C1C(=C/C=C2\CCC[C@]3(C)[C@@H]([C@H](C)/C=C/[C@@H](O)C4CC4)CC[C@@H]23)C[C@@H](O)C[C@@H]1O
inactive: Potency [20] | Potency [3] | Potency [6] | Potency [18] | Potency [7] | Potency [11] | Potency [12] | Potency [15] | Potency [16] | Potency [17]

CCc1cc(SCc2sc(-c3ccc(C(F)(F)F)cc3)nc2CN2CCN(c3ccc(OC)cc3)CC2)ccc1OCC(=O)O
active: Potency [6] 36.3 µM | Potency [18] 32.4 µM | Potency [7] 12.9 µM
inactive: Potency [1] | Potency [2] | Potency [3] | Potency [4] | Potency [5] | Potency [12] | Potency [16]

COc1cc(C=C2CCC/C(=C\c3ccc(O)c(OC)c3)C2=O)ccc1O
active: Potency [7] 14.1 µM | Potency [9] 18.3 µM
inactive: Potency [1] | Potency [2] | Potency [3] | Potency [4] | Potency [5] | Potency [6] | Potency [8] | Potency [11] | Potency [12] | Potency [15] | Potency [19] | Potency [16] | Potency [17]

COc1cc([C@@H]2c3cc4c(cc3[C@@H](O[C@@H]3O[C@@H]5CO[C@@H](C)O[C@H]5[C@H](O)[C@H]3O)[C@H]3COC(=O)[C@H]23)OCO4)cc(OC)c1O
active: Potency [8] 1.14 µM
inactive: Potency [1] | Potency [2] | Potency [3] | Potency [4] | Potency [5] | Potency [6] | Potency [18] | Potency [7] | Potency [15] | Potency [16] | Potency [17]

Nc1ccn([C@H]2CS[C@@H](CO)O2)c(=O)n1
inactive: Potency [1] | Potency [2] | Potency [3] | Potency [4] | Potency [5] | Potency [6] | Potency [18] | Potency [7] | Potency [8] | Potency [13] | Potency [14] | Potency [15] | Potency [19] | Potency [16] | Potency [17]

CN1CCC[C@@H]1CCO[C@](C)(c1ccccc1)c1ccc(Cl)cc1
inactive: Potency [1] | Potency [2] | Potency [3] | Potency [4] | Potency [5] | Potency [6] | Potency [18] | Potency [7] | Potency [8] | Potency [16]

O=[N+]([O-])c1ccc(O)cc1
inactive: Potency [1] | Potency [2] | Potency [3] | Potency [4] | Potency [5] | Potency [6] | Potency [18] | Potency [7] | Potency [8] | Potency [9] | Potency [10] | Potency [11] | Potency [12] | Potency [13] | Potency [14] | Potency [19] | Potency [16]

O=Cc1ccc(Cl)c([N+](=O)[O-])c1
inactive: Potency [1] | Potency [2] | Potency [3] | Potency [4] | Potency [5] | Potency [6] | Potency [7] | Potency [10] | Potency [11] | Potency [12] | Potency [15] | Potency [16] | Potency [17]

Cc1cccc(OCCOc2cccc(C)c2)c1
inactive: Potency [1] | Potency [2] | Potency [3] | Potency [4] | Potency [5] | Potency [6] | Potency [18] | Potency [7] | Potency [8] | Potency [9] | Potency [10] | Potency [11] | Potency [12] | Potency [13] | Potency [15] | Potency [16] | Potency [17]

OCCN1CCN(CCCN2c3ccccc3Sc3ccc(C(F)(F)F)cc32)CC1
active: Potency [15] 10.6 µM
inactive: Potency [1] | Potency [2] | Potency [3] | Potency [4] | Potency [5] | Potency [6] | Potency [18] | Potency [7] | Potency [13] | Potency [14] | Potency [16]

CC(C)CCOC(=O)/C=C/c1ccccc1
inactive: Potency [1] | Potency [2] | Potency [3] | Potency [4] | Potency [5] | Potency [6] | Potency [18] | Potency [7] | Potency [8] | Potency [9] | Potency [10] | Potency [11] | Potency [14] | Potency [15] | Potency [19] | Potency [16] | Potency [17]
